Source: publication PMC3218832

What was measured:
Assay in all cases: protein binding microarray; high values mean tight binding
Details in all cases: dsDNA, one strand shown
[1] = molecular target: RELARELA (p65 homodimer) (Homo sapiens, UniProt Q04206 1-307)
[2] = molecular target: p50p50 homodimer (Homo sapiens, UniProt P19838 7-356)
[3] = molecular target: T1, p52p52 homodimer (Homo sapiens, UniProt Q00653 4-332)
T1 sequence: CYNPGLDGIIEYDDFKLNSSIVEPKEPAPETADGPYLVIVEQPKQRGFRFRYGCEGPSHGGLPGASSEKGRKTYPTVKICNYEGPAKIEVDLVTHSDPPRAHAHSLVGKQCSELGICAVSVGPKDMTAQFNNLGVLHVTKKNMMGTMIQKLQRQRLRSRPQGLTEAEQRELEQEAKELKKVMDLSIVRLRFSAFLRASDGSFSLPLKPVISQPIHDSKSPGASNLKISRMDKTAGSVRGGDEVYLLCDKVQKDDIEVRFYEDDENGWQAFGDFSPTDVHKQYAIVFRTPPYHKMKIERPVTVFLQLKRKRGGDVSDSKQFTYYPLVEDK

[4] = molecular target: RELA (p65) subunit of heterodimer;p50 subunit (Homo sapiens;Homo sapiens, UniProt Q04206;P19838 1-307;7-356)
[5] = molecular target: RELA (p65) subunit of heterodimer;p52 subunit (Homo sapiens;Homo sapiens, UniProt Q04206;Q00653 1-307;4-332)
[6] = molecular target: RELB subunit;p50 subunit (Homo sapiens;Homo sapiens, UniProt Q01201;P19838 120-401;7-356)
[7] = molecular target: T2, RELB subunit;p52 subunit (Homo sapiens;Homo sapiens, UniProt Q01201;Q00653 120-401;4-332)
T2 sequence 1: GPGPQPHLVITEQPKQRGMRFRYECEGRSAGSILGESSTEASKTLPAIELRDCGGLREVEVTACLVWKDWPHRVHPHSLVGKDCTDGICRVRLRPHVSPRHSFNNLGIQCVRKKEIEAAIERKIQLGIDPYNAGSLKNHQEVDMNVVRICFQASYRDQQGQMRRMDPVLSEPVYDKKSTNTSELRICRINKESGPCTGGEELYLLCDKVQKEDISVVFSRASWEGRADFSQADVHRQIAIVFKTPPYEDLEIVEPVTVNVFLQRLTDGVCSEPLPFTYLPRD
T2 sequence 2: T1 sequence

[8] = molecular target: C-Rel subunit;p50 subunit (Homo sapiens;Homo sapiens, UniProt Q04864;P19838 1-285;7-356)
[9] = molecular target: T3, C-Rel subunit;p52 subunit (Homo sapiens;Homo sapiens, UniProt Q04864;Q00653 1-285;4-332)
T3 sequence 1: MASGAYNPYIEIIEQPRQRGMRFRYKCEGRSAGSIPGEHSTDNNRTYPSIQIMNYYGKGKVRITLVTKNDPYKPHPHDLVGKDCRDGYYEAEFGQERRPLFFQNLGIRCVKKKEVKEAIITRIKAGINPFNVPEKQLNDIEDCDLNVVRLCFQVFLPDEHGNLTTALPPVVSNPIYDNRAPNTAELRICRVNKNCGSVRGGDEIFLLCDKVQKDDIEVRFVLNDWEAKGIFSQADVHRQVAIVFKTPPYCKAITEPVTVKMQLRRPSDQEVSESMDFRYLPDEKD
T3 sequence 2: T1 sequence

RELARELA (p65 homodimer), sequence (Q04206 1-307): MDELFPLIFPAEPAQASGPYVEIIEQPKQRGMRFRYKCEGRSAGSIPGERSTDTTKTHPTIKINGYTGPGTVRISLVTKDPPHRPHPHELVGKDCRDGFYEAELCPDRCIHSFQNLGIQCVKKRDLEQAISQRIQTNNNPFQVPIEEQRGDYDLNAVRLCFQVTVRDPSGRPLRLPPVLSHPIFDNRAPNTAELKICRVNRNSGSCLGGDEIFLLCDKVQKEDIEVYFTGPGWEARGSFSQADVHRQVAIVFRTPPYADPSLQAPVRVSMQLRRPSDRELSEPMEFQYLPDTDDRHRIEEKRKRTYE
RELA (p65) subunit of heterodimer;p50 subunit, sequence (Q04206 1-307, chain 1 of 2): as the sequence (Q04206 1-307) above
RELA (p65) subunit of heterodimer;p50 subunit, sequence (P19838 7-356, chain 2 of 2): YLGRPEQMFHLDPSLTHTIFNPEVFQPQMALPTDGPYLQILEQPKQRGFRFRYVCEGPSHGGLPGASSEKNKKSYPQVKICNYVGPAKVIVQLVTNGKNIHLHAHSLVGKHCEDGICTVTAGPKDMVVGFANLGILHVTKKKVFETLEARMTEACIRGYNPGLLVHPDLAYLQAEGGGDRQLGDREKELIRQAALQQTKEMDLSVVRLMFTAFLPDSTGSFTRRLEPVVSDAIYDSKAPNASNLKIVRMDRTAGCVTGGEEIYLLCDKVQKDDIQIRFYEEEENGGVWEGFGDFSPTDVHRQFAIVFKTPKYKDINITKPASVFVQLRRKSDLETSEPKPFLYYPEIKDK
p50p50 homodimer, sequence (P19838 7-356): as the sequence (P19838 7-356, chain 2 of 2) above

| Sequence | binding signal [1] [z-score] | binding signal [2] [z-score] | binding signal [3] [z-score] | binding signal [4] [z-score] | binding signal [5] [z-score] | binding signal [6] [z-score] | binding signal [7] [z-score] | binding signal [8] [z-score] | binding signal [9] [z-score] |
| --- | --- | --- | --- | --- | --- | --- | --- | --- | --- |
| CGGGTAGTCCC | 1.24 | 0.936 | 1.66 | 1.36 | 1.23 | 0.735 | 1.17 | 1.09 | 1.5 |
| CGGTGAGCCCC | -0.508 | 0.0715 | -0.0385 | -0.0467 | 0.0767 | -0.0666 | 0.236 | 0.3 | 0.314 |
| GGGTGGGCCCT | 0.392 | -0.139 | -0.133 | -0.0704 | -0.184 | -0.392 | -0.318 | -0.304 | 0.357 |
| AAGTTGTTCCT | -0.106 | -1.19 | -0.438 | -0.58 | -0.753 | -0.971 | -0.787 | -0.889 | -0.685 |
| CGAAGACTCCC | -0.527 | -0.307 | -0.407 | -0.172 | -0.618 | -0.262 | -0.747 | -0.657 | -0.571 |
| AAGATCGTCCC | 0.328 | 0.168 | 0.307 | -0.197 | -0.135 | 0.309 | 0.078 | 0.266 | -0.166 |
| CGAAAGATCCC | 0.0219 | -0.089 | -0.151 | -0.0254 | -0.0507 | 0.0265 | -0.282 | -0.258 | -0.147 |
| AAAATACCCCT | 1.01 | 1.41 | 1.92 | 1.65 | 1.8 | 1.63 | 2.25 | 1.26 | 1.95 |
| GAGTATATCCT | -0.264 | -1.06 | -0.578 | -0.876 | -0.768 | -1 | -0.866 | -1.36 | -0.891 |
| GGGTTGACCCT | -0.0795 | -0.785 | -0.387 | -0.407 | -0.336 | -0.554 | -0.73 | -0.769 | -0.115 |
| CAATGCACCCT | -0.473 | -0.555 | -0.333 | -0.616 | -0.779 | -0.601 | -0.639 | -1 | -0.653 |
| AAGGTACTCCC | -0.19 | 0.76 | 0.735 | 0.376 | 0.386 | 0.54 | 0.302 | 0.206 | 0.449 |
| GGGAACCCCCC | 2.47 | 1.16 | 3.03 | 2.69 | 2.78 | 2.09 | 2.68 | 2.19 | 2.96 |
| AAATGGACCCC | -0.781 | -0.458 | -0.348 | -0.532 | -0.428 | -0.448 | -0.0987 | -0.615 | -0.473 |
| AGAGTGTCCCT | 0.267 | 0.607 | 0.823 | 0.527 | 0.604 | 0.851 | 1.25 | 0.738 | 0.669 |
| CGGGAGATCCT | -0.093 | 0.247 | 0.164 | -0.217 | 0.0606 | 0.132 | 0.152 | -0.227 | 0.0327 |
| AGATTCTTCCT | -0.0679 | -0.78 | -0.546 | -0.559 | -0.896 | -0.929 | -0.93 | -0.642 | -0.588 |
| CAATTATCCCC | 0.4 | 1.12 | 1.04 | 1.31 | 1.12 | 1.3 | 1.33 | 1.2 | 0.884 |
| AGGTGTGCCCT | -0.542 | -1.63 | -0.541 | -0.712 | -0.661 | -0.956 | -0.903 | -0.883 | -0.535 |
| GAAGTTTCCCC | 2.24 | 1.35 | 2 | 2.3 | 1.99 | 2.19 | 2.19 | 1.89 | 1.71 |
| GAGGTTCTCCC | 0.0177 | 0.0309 | -0.068 | -0.00394 | -0.121 | 0.333 | 0.107 | -0.166 | -0.0434 |
| GAGGGATTCCT | 0.218 | 0.321 | 0.87 | 0.254 | 0.589 | 0.159 | 0.491 | 0.376 | 0.538 |
| GAGTGCGTCCT | -0.395 | -1.33 | -0.581 | -0.981 | -0.769 | -0.991 | -0.844 | -1.14 | -0.662 |
| AGATTGGTCCT | -0.38 | -1.15 | -0.549 | -1.18 | -0.788 | -0.729 | -0.656 | -1.35 | -0.852 |
| AAGGGGGCCCC | -0.0322 | 0.728 | 0.786 | 0.441 | 0.981 | 0.694 | 1.04 | 0.532 | 0.709 |
| CAAAAAGTCCC | 2.29 | 1.2 | 2.38 | 1.75 | 1.58 | 2.23 | 1.75 | 1.53 | 2.25 |
| GAAGGCGTCCC | -0.376 | -0.0302 | -0.0163 | -0.134 | -0.134 | 0.147 | 0.216 | -0.0533 | -0.265 |
| AGATGCGCCCT | -0.621 | -1.13 | -0.603 | -0.768 | -0.721 | -1.01 | -0.804 | -1.47 | -0.758 |
| CGGATGGTCCC | 0.128 | -0.139 | -0.00887 | 0.132 | 0.027 | -0.0363 | -0.117 | 0.0204 | 0.154 |
